Growth data for 27 compounds are collected here from PubChem BioAssay (NCI).

Compounds without any hit were thinned out: in the full panel of roughly 83,000, 20% have a hit.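 Method: cells in 96-well plates; compound added at one concentration; 48 h incubation; percent growth measured; values under 10 scored active.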 Calls of active or inactive are those of the source.

The assay relates to K-562 leukemia. Nature of the assay: NCI-60 one-dose screen, 48 h (100 = growth as untreated, 0 = no growth, -100 = all killed). As to conditions: 10 µM unless noted.
Consider `COc1ccc(C2CC(c3ccc(S(=O)(=O)NCCNc4nc(Nc5ccc(F)cc5)nc(N(C)C)n4)cc3)=Nc3c(N)nc(N)nc3N2)cc1` (configuration not stated), for which the growth is 35.6% (inactive).
Under `O=C(Cn1nc(-c2ccccc2)ccc1=O)N/N=C/c1ccc(N2CCOCC2)cc1` stands 88.9% (inactive); under `CC1(C)CC[C@]2(C(=O)O)CC[C@]3(C)C(=CCC4[C@@]5(C)C[C@@H](O)[C@@H]6OC(c7cccc(Br)c7)OC[C@@]6(C)C5CC[C@]43C)C2C1` (some centres not stated), 16% (inactive).
Under `COc1ccc(C(=O)/C=C/c2ccc(OCc3ccccc3)c(OC)c2)cc1OC` stands 10.5% (inactive); under `O=C(N=Nc1c(O)[nH]c2ccc([N+](=O)[O-])cc12)c1ccc2nc(-c3ccccc3)[nH]c2c1`, 48.1% (inactive); under `C/C(=N\N=C\c1cc([N+](=O)[O-])ccc1Cl)c1ccc2c(c1)Nc1ccccc1S2`, 57.1% (inactive).
For the compound `C=C1CCC2C3(C)COC(c4ccc(F)cc4)OC3CCC2(C)C1C/C=C1/C(=O)OCC1O` (configuration not stated), the growth is 11.9% (inactive).
On to `CCCSc1nc(NCCc2c[nH]c3ccccc23)c(C#N)c(-c2ccc(OC)cc2)n1`, for which the growth is 23.5% (inactive).
With `N/C(=N\c1nc2ccccc2s1)NC(=O)Nc1ccccc1Br` the figure was 11.5% (inactive).
As to `O=C(Cn1c2c(sc1=O)[C@H]1[C@@H](O)[C@@H](O)[C@H](O)[C@@H]1CS2)N1CCOCC1`, the growth is 106% (inactive).
For the compound `COC(=O)/C=C/c1cccc2c1C(=O)NC(C)(c1cc3ccccc3oc1=O)N2` (configuration not stated), the growth was 56.6% (inactive).
With `Brc1ccc(-c2n(Cc3ccc4ccccc4c3)c(-c3ccccc3)c(-c3ccccc3)[n+]2Cc2ccc3ccccc3c2)cc1` the figure was 4.96% (active).
With `COc1ccc(NC(=O)Cn2c3c(sc2=O)[C@H]2[C@@H](O)[C@@H](O)[C@H](O)[C@@H]2CS3)cc1` the figure was 95.6% (inactive).
With `Cc1cc2nc3c4ccccc4n(CCCN(C)C)c3nc2cc1C` the figure was -4.14% (active); with `O=S(=O)(Nc1cccc(-n2cnc3cc(-c4ccc(O)cc4)ccc32)c1)C1CC1`, 8.55% (active).
For the compound `CN(C)c1ccnc(CNCCSC2(c3ccc(C(F)(F)F)cc3)c3ccccc3C=Cc3ccccc32)c1`, the growth is -11.1% (active).
With `CN(C)c1nc(NCCNS(=O)(=O)c2ccc(C3=Nc4c(N)nc(N)nc4NC(c4ccc(C(F)(F)F)cc4)C3)cc2)nc(Nc2ccc(F)cc2)n1` (configuration not stated) the figure was 1.59% (active).
With `O=C(NN1C(=O)/C(=C/C=C/c2ccc([N+](=O)[O-])o2)SC1=S)c1ccc(Cl)cc1` the figure was 3.88% (active).
As to `COCOc1ccc2c(=O)c(C)c(C(=O)N[C@@H](Cc3ccccc3)C(O)C(=O)NCCc3ccc(OC)cc3)oc2c1` (some centres not stated), the growth is 84.1% (inactive).
With `C#CCOc1cc(N(CC)CC)ccc1C(C(=O)NC(C)(C)C)N(C(=O)C1CCc2cc(F)ccc2O1)c1ccc(Br)cc1` (configuration not stated) the figure was 41.1% (inactive); with `Cc1cc2nc3c4ccccc4n(CC4=NCCN4)c3nc2cc1C`, -13.1% (active).
For the compound `Cn1cc(-c2nc(N)nnc2-c2c[nH]c3ccc(F)cc23)c2cccnc21`, the growth was 30.2% (inactive).
Under `COc1ccc(N2N=C(c3ccc4c(c3)OCO4)CC2c2cccc(NC(=O)CCNS(=O)(=O)c3ccc(Cl)cc3)c2)cc1` (configuration not stated) stands 9.67% (active).
Under `Cc1nc(Nc2ccccn2)sc1C(=O)CC(SCC(=O)Nc1ccc(Cl)cc1)c1ccccc1F` (configuration not stated) stands 11.8% (inactive).
Regarding `Cc1cccc(-c2nc(Nc3ccc(C)c(S(N)(=O)=O)c3)c3ccccc3n2)c1`, the growth was 7.2% (active).
Under `CN(C)CCn1c2ccccc2c2nc3cc(C(F)(F)F)ccc3nc21` stands 19.3% (inactive); under `S=C(Nc1ccccc1)Nc1ccc(OCc2nc3ccccc3[nH]2)cc1`, 15% (inactive).
